# The entries come from a sample that favours the strongest signals as a whole.
# B1: Mcg Light Chain Dimer (Homo sapiens), Q6PIK1 (protein)
# chain: MAGFPLLLTLLTHCAGSWGQSLLTQPPSVSGTPGQRVTISCSGSSSNIGINYVYWYQQIPGTAPKLLISTNDQRPSGVPDRFSGSKSGTSASLAIGGLRSEDEAHYYCAAWDDSMSGPGYAFGTGTKVTVLRQPKANPTVTLFPPSSEELQANKATLVCLISDFYPGAVTVAWKADGSPVKAGVETTKPSKQSNNKYAASSYLSLTPEQWKSHRSYSCQVTHEGSTVEKTVAPTECS
# B2: Factor H (Homo sapiens), P08603 (protein)
# chain: MRLLAKIICLMLWAICVAEDCNELPPRRNTEILTGSWSDQTYPEGTQAIYKCRPGYRSLGNVIMVCRKGEWVALNPLRKCQKRPCGHPGDTPFGTFTLTGGNVFEYGVKAVYTCNEGYQLLGEINYRECDTDGWTNDIPICEVVKCLPVTAPENGKIVSSAMEPDREYHFGQAVRFVCNSGYKIEGDEEMHCSDDGFWSKEKPKCVEISCKSPDVINGSPISQKIIYKENERFQYKCNMGYEYSERGDAVCTESGWRPLPSCEEKSCDNPYIPNGDYSPLRIKHRTGDEITYQCRNGFYPATRGNTAKCTSTGWIPAPRCTLKPCDYPDIKHGGLYHENMRRPYFPVAVGKYYSYYCDEHFETPSGSYWDHIHCTQDGWSPAVPCLRKCYFPYLENGYNQNYGRKFVQGKSIDVACHPGYALPKAQTTVTCMENGWSPTPRCIRVKTCSKSSIDIENGFISESQYTYALKEKAKYQCKLGYVTADGETSGSITCGKDGWSAQPTCIKSCDIPVFMNARTKNDFTWFKLNDTLDYECHDGYESNTGSTTGSIVCGYNGWSDLPICYERECELPKIDVHLVPDRKKDQYKVGEVLKFSCKPGFTIVGPNSVQCYHFGLSPDLPICKEQVQSCGPPPELLNGNVKEKTKEEYGHSEVVEYYCNPRFLMKGPNKIQCVDGEWTTLPVCIVEESTCGDIPELEHGWAQLSSPPYYYGDSVEFNCSESFTMIGHRSITCIHGVWTQLPQCVAIDKLKKCKSSNLIILEEHLKNKKEFDHNSNIRYRCRGKEGWIHTVCINGRWDPEVNCSMAQIQLCPPPPQIPNSHNMTTTLNYRDGEKVSVLCQENYLIQEGEEITCKDGRWQSIPLCVEKIPCSQPPQIEHGTINSSRSSQESYAHGTKLSYTCEGGFRISEENETTCYMGKWSSPPQCEGLPCKSPPEISHGVVAHMSDSYQYGEEVTYKCFEGFGIDGPAIAKCLGEKWSHPPSCIKTDCLSLPSFENAIPMGEKKDVYKAGEQVTYTCATYYKMDGASNVTCINSRWTGRPTCRDTSCVNPPTVQNAYIVSRQMSKYPSGERVRYQCRSPYEMFGDEEVMCLNGNWTEPPQCKDSTGKCGPPPPIDNGDITSFPLSVYAPASSVEYQCQNLYQLEGNKRITCRNGQWSEPPKCLHPCVISREIMENYNIALRWTAKQKLYSRTGESVEFVCKRGYRLSSRSHTLRTTCWDGKLEYPTCAKR
# Assays:
# Assay in all cases: glycan array binding signal (z-score within array); higher = stronger binding
# Details in all cases: glycan notation: IUPAC condensed, linker removed
# [1] = biological target: Fuc(a1-2)Gal(b1-3)GalNAc(b1-3)Gal
# In short: (§1)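 The binding signal is a Z-score computed within each array. Data were drawn from 3228 arrays in the Consortium for Functional Glycomics database, restricted to those with a known protein sequence. Scores were averaged over arrays of the same protein sequence at different concentrations or buffers, and over linkers, and negative values can be taken as non-binding.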
# [2] = biological target: Fuc(a1-2)[Gal(a1-3)]Gal(b1-4)Glc
# In short: as §1
# [3] = biological target: Fuc(a1-2)[GalNAc(b1-3)]Gal
# In short: as §1
# [4] = biological target: Fuc(a1-3)[Gal3S(b1-4)]GlcNAc6S
# In short: as §1
# Gal(a1-3)Gal(b1-4)Glc = biological target: Gal(a1-3)Gal(b1-4)Glc
# In short: as §1
# [5] = biological target: Gal(a1-3)Gal(b1-4)[Fuc(a1-3)]GlcNAc
# In short: as §1
# [6] = biological target: Gal(b1-3)[GlcNAc(b1-6)]GalNAc
# In short: as §1
# Gal(b1-4)Glc6S = biological target: Gal(b1-4)Glc6S
# In short: as §1
# [7] = biological target: Gal(b1-4)GlcNAc(b1-3)Gal(b1-4)GlcNAc
# In short: as §1
# [8] = biological target: Gal3S(b1-4)[Fuc(a1-3)]Glc
# In short: as §1
# Gal3S4S(b1-4)GlcNAc = biological target: Gal3S4S(b1-4)GlcNAc
# In short: as §1
# Gal3S6S(b1-4)GlcNAc6S = biological target: Gal3S6S(b1-4)GlcNAc6S
# In short: as §1
# Gal6S(b1-4)GlcNAc6S = biological target: Gal6S(b1-4)GlcNAc6S
# In short: as §1
# Man(a1-3)[Man(a1-6)]Man = biological target: Man(a1-3)[Man(a1-6)]Man
# In short: as §1
# [9] = biological target: Man(a1-3)[Man(a1-6)]Man(b1-4)GlcNAc(b1-4)GlcNAc
# In short: as §1
# [10] = biological target: Neu5Ac(a2-3)Gal(b1-3)GalNAc6S
# In short: as §1
# [11] = biological target: Neu5Ac(a2-3)Gal(b1-3)GlcNAc6S
# In short: as §1
# [12] = biological target: Neu5Ac(a2-3)Gal(b1-4)GlcNAc6S
# In short: as §1
# [13] = biological target: Neu5Ac(b2-6)Gal(b1-4)GlcNAc
# In short: as §1
# [14] = biological target: Neu5Gc(a2-3)Gal(b1-4)[Fuc(a1-3)]GlcNAc
# In short: as §1
# [15] = biological target: Neu5Gc(a2-6)Gal(b1-4)GlcNAc
# In short: as §1
# [16] = biological target: Fuc(a1-2)Gal(b1-3)GalNAc(b1-3)Gal(a1-4)Gal(b1-4)Glc
# In short: as §1
# Fuc(a1-2)Gal(b1-4)GlcNAc = biological target: Fuc(a1-2)Gal(b1-4)GlcNAc
# In short: as §1
# Fuc(a1-2)[Gal(a1-3)]Gal = biological target: Fuc(a1-2)[Gal(a1-3)]Gal
# In short: as §1
# [17] = biological target: Fuc(a1-3)[Gal(b1-4)]Glc6S
# In short: as §1
# [18] = biological target: Gal(a1-3)[Gal(a1-4)]Gal(b1-4)GlcNAc
# In short: as §1
# Gal(a1-4)Gal(b1-4)GlcNAc = biological target: Gal(a1-4)Gal(b1-4)GlcNAc
# In short: as §1
# [19] = biological target: Gal(b1-4)GlcNAc(b1-3)Gal(b1-4)Glc
# In short: as §1
# [20] = biological target: Gal(b1-4)GlcNAc(b1-3)[Gal(b1-4)GlcNAc(b1-6)]Gal(b1-4)GlcNAc
# In short: as §1
# [21] = biological target: Gal(b1-4)GlcNAc(b1-6)Gal(b1-4)GlcNAc
# In short: as §1
# [22] = biological target: Gal(b1-4)GlcNAc(b1-6)[Gal(b1-3)]GalNAc
# In short: as §1
# Gal6S(b1-4)Glc6S = biological target: Gal6S(b1-4)Glc6S
# In short: as §1
# [23] = biological target: GlcNAc(a1-3)Gal(b1-4)GlcNAc
# In short: as §1
# GlcNAc(b1-3)Man = biological target: GlcNAc(b1-3)Man
# In short: as §1
# [24] = biological target: GlcNAc(b1-3)[GlcNAc(b1-6)]GalNAc
# In short: as §1
# [25] = biological target: GlcNAc(b1-4)Gal(b1-4)GlcNAc
# In short: as §1
# [26] = biological target: GlcNAc(b1-4)GlcNAc(b1-4)GlcNAc(b1-4)GlcNAc(b1-4)GlcNAc(b1-4)GlcNAc
# In short: as §1
# Kdn(a2-3)Gal(b1-3)GlcNAc = biological target: Kdn(a2-3)Gal(b1-3)GlcNAc
# In short: as §1
# [27] = biological target: Man(a1-2)Man(a1-3)[Man(a1-2)Man(a1-6)]Man
# In short: as §1
# Man(b1-4)GlcNAc = biological target: Man(b1-4)GlcNAc
# In short: as §1
# [28] = biological target: Neu5Ac(a2-3)Gal(b1-4)GlcNAc(b1-2)Man(a1-3)[Neu5Ac(a2-6)Gal(b1-4)GlcNAc(b1-2)Man(a1-6)]Man(b1-4)GlcNAc(b1-4)GlcNAc
# In short: as §1
# [29] = biological target: Neu5Ac(a2-6)Gal(b1-4)GlcNAc(b1-2)Man(a1-3)[Neu5Ac(a2-6)Gal(b1-4)GlcNAc(b1-2)Man(a1-6)]Man(b1-4)GlcNAc(b1-4)GlcNAc
# In short: as §1
# Neu5Gc(a2-3)Gal(b1-4)Glc = biological target: Neu5Gc(a2-3)Gal(b1-4)Glc
# In short: as §1
# Neu5Gc(a2-6)GalNAc = biological target: Neu5Gc(a2-6)GalNAc
# In short: as §1
binder,measurement,setting,value
B1,glycan array binding signal (z-score),[1],-0.611
same,glycan array binding signal (z-score),[2],-1.02
same,glycan array binding signal (z-score),[3],0.344
same,glycan array binding signal (z-score),[4],4.13
same,glycan array binding signal (z-score),Gal(a1-3)Gal(b1-4)Glc,-1.04
same,glycan array binding signal (z-score),[5],0.315
same,glycan array binding signal (z-score),[6],-0.568
same,glycan array binding signal (z-score),Gal(b1-4)Glc6S,0.905
same,glycan array binding signal (z-score),[7],-0.321
same,glycan array binding signal (z-score),[8],-0.54
same,glycan array binding signal (z-score),Gal3S4S(b1-4)GlcNAc,3.63
same,glycan array binding signal (z-score),Gal3S6S(b1-4)GlcNAc6S,5.67
same,glycan array binding signal (z-score),Gal6S(b1-4)GlcNAc6S,0.505
same,glycan array binding signal (z-score),Man(a1-3)[Man(a1-6)]Man,-1.04
same,glycan array binding signal (z-score),[9],-0.305
same,glycan array binding signal (z-score),[10],2.88
same,glycan array binding signal (z-score),[11],1.73
same,glycan array binding signal (z-score),[12],2.96
same,glycan array binding signal (z-score),[13],-0.955
same,glycan array binding signal (z-score),[14],1.2
same,glycan array binding signal (z-score),[15],0.325
B2,glycan array binding signal (z-score),[1],3.46
same,glycan array binding signal (z-score),[16],0.586
same,glycan array binding signal (z-score),Fuc(a1-2)Gal(b1-4)GlcNAc,3.15
same,glycan array binding signal (z-score),Fuc(a1-2)[Gal(a1-3)]Gal,-0.294
same,glycan array binding signal (z-score),[3],3.61
same,glycan array binding signal (z-score),[17],-0.418
same,glycan array binding signal (z-score),[18],-0.355
same,glycan array binding signal (z-score),Gal(a1-4)Gal(b1-4)GlcNAc,-0.467
same,glycan array binding signal (z-score),[6],-0.403
same,glycan array binding signal (z-score),[19],-0.248
same,glycan array binding signal (z-score),[20],-0.173
same,glycan array binding signal (z-score),[21],-0.316
same,glycan array binding signal (z-score),[22],-0.537
same,glycan array binding signal (z-score),Gal3S4S(b1-4)GlcNAc,-0.168
same,glycan array binding signal (z-score),Gal3S6S(b1-4)GlcNAc6S,11.8
same,glycan array binding signal (z-score),Gal6S(b1-4)Glc6S,0.498
same,glycan array binding signal (z-score),[23],-0.015
same,glycan array binding signal (z-score),GlcNAc(b1-3)Man,2.51
same,glycan array binding signal (z-score),[24],1
same,glycan array binding signal (z-score),[25],0.172
same,glycan array binding signal (z-score),[26],-0.101
same,glycan array binding signal (z-score),Kdn(a2-3)Gal(b1-3)GlcNAc,1.99
same,glycan array binding signal (z-score),[27],0.253
same,glycan array binding signal (z-score),Man(b1-4)GlcNAc,-0.282
same,glycan array binding signal (z-score),[10],-0.221
same,glycan array binding signal (z-score),[28],0.231
same,glycan array binding signal (z-score),[29],-0.439
same,glycan array binding signal (z-score),Neu5Gc(a2-3)Gal(b1-4)Glc,-0.053
same,glycan array binding signal (z-score),Neu5Gc(a2-6)GalNAc,-0.411
